TGFb SMAD3 inh: blocks TGF-b signaling. Potency, µM (titrated, usually from 46.1 µM), for the others: top-dose activity, negative = inhibition, usual class: inhibitors. HepG2 CAGA-GFP TGF-b/SMAD3 reporter, GFP fluorescence, 18 h; TGF-beta stimulated, 500 pg/mL final. 1.2% of 410,000 active. AID 588855; note: potency is the fitted concentration of half-maximal effect; % is set by controls: 0 for no effect and ±100 for the full control effect; nearly all actives have a fitted effect of over 65% in size
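Read-out: total well GFP (ex488/em500-530) summed from mean per-cell fluorescence. Cells: HEPG2 CAGA-GFP, 1% FBS DMEM, 18 h at 37 degrees C with 500 pg/mL final TGF-beta. Unstimulated wells served as the full-inhibition control; stimulated DMSO wells = 0%.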
DT40 TDP1 no CPT: qHTS for Inhibitors of human tyrosyl-DNA phosphodiesterase 1 (TDP1): qHTS in cells in absence of CPT | 15% of 420,000 active | Potency, µM (series often up to 46.2 µM), for the others: top-dose activity change, negative = growth inhibition, usual class: inhibitors | DT40 Tdp1-/- hTDP1 cells, no CPT, ATP luminescence, 48 h; note: potency is the fitted concentration of half-maximal effect; % is set by controls: 0 for no effect and ±100 for the full control effect; nearly all actives have a fitted effect of over 55% in size
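Growth of hTDP1-complemented DT40 Tdp1-knockout cells is measured by ATP luminescence after at least 48 hr compound exposure at 37 °C, with DMSO substituting for the 20 nM CPT used in the parallel screen.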
HepG2 tox: kills HepG2 cells in TGF-b inhibitor counter-screen; HepG2 CAGA-GFP viability, ATP luminescence, 18 h; 0.76% of 410,000 active; Potency, µM (titrated, usually from 46.1 µM), for the others: top-dose activity change, negative = cytotoxicity, usual class: cytotoxic; AID 588856; note: potency is the fitted concentration of half-maximal effect
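CellTiter-Glo luminescence gave cytotoxicity after 18 hours at 37 degrees C. The cells were HepG2 CAGA-GFP in 1% FBS DMEM, stimulated with 500 pg/mL TGF-beta after compound addition. %Activity was normalised to no-cell wells (complete cell-killing) and DMSO (no toxicity), and curves were fitted and classified.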
IL1B secr inh: blocks inflammasome-driven IL-1 beta release; THP-1 LPS/ATP IL-1B secretion, AlphaLISA, 16 h; stronger effect = lower value; activity change, % at 57.5 µM; 4.7% of 360,000 active; in the data active = activity change below about -50%; inconclusive = mostly about -30% to -49%; note: % is set by controls: 0 for no effect and ±100 for the full control effect
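THP-1 cells pretreated 1 hr with compounds (up to 57.5 uM final), then stimulated with LPS (250 ng/mL final) plus ATP (1.25 mM final); secreted IL-1B measured by AlphaLISA after 16 hr, decreased signal indicating inhibition.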
TDP1 block: blocks human tyrosyl-DNA phosphodiesterase 1 | Q9NUW8 | recombinant TDP1, AlphaScreen DNA substrate cleavage | Potency, µM (top dose mostly 130 µM), without a hit: at the top dose activity change, negative = inhibition, hits mostly inhibitors | 0.28% of 350,000 active | AID 485290; note: potency is the fitted concentration of half-maximal effect; % is set by controls: 0 for no effect and ±100 for the full control effect; nearly all actives have a fitted effect of over 40% in size
Target sequence (Q9NUW8 whole entry, looked up): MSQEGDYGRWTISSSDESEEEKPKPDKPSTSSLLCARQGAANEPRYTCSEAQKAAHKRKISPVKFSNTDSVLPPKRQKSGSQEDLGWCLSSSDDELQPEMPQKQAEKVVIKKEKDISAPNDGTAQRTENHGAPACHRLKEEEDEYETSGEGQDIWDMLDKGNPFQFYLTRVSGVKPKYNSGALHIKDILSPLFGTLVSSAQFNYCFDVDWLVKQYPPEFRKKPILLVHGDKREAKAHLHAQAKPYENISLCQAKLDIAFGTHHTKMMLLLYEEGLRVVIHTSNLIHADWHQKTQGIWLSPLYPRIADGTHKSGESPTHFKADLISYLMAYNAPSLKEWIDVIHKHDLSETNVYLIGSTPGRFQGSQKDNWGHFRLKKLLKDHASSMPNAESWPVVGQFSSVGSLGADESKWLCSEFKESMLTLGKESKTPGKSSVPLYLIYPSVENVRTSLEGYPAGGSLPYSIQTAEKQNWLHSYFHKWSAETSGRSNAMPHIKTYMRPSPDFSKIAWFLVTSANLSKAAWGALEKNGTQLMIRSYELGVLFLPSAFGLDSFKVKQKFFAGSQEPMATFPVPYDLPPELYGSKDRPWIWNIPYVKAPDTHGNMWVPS
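E. coli-derived human Tdp1, 1 nM final. Cpd preinc 15 min RT; substrate 15 nM final, 5 min RT; AS bead mix 10 ug/ml final, 10 min RT. Signal loss = tyrosine-FITC cleavage. No-enzyme wells = max signal.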
DT40 TDP1 CPT: growth inhibition of DT40 Tdp1-/-;hTDP1 cells with camptothecin (screen for TDP1 inhibitors) | Potency, µM (series often up to 46.2 µM), for the others: at the top dose activity change, negative = growth inhibition, usual class: inhibitors | chicken DT40 Tdp1-/-;hTDP1 cells + 20 nM CPT, ATP luminescence, 48 h | AID 686979 | 12% of 420,000 active; note: potency is the fitted concentration of half-maximal effect; % is set by controls: 0 for no effect and ±100 for the full control effect; nearly all actives have a fitted effect of over 55% in size
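Chicken DT40 Tdp1-/- cells stably complemented with human TDP1 were seeded at 400 cells/well in medium containing 20 nM camptothecin, exposed to pin-transferred compounds, and grown at 37 °C for at least 48 hr. Viability was read as ATP luminescence.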
Active calls of the source: *; i = inactive; ? = inconclusive; / = not tested or not shown; ! = a repeat was not active; [ ] = dose if it differs, or a comment. Sampled rows, rich in hits. Any-hit rate of the full collection: about 18%. Unless noted, calls come from the whole dose curve; as a rule, active = well fitted curve in the direction sought with a large enough effect; inconclusive = small, poorly fitted or top-dose-only effect, or another doubt; inactive = no such curve, though single readings can be large; an effect the other way counts as inactive or inconclusive.

SMILES | TGFb SMAD3 inh | DT40 TDP1 no CPT | HepG2 tox | IL1B secr inh | TDP1 block | DT40 TDP1 CPT
Cc1c(C(=O)Nc2ccc(-n3c(C)nc4ccccc4c3=O)cc2)cccc1[N+](=O)[O-] | -4% | 7.3µM* | -2% | / | 0% | 13µM*
CCOc1ccc2nc(N)sc2c1 | / | / | / | / | 15% | /
COc1cc(-c2cc3nc(NCc4cccc(Cl)c4)ccn3n2)cc(OC)c1OC | ? | 5.2µM* | -56% | 18 | / | 6.5µM*
CC(C)c1nc(N(C)S(C)(=O)=O)nc(-c2ccc(F)cc2)c1/C=C/C(O)CC(O)CC(=O)O (stereo not drawn) | / | -51% | / | / | 6% | -20%
Cn1cccc1CC(=O)N/N=C\c1c2ccccc2cc2ccccc12 | -14% | ? | -25% | ? | 10% | ?
COc1ccc(S(=O)(=O)N(C)c2ccc(C(=O)N3CCCCC3)cc2)cc1 | -11% | 15µM* | -27% | 0 | 4%[56.1 µM] | ?
COCCN(CCOC)c1nc(-c2ccccc2)nc2ccccc12 | -5% | ? | -31% | ? | / | ?
C[C@]12C=CC(=O)C=C1CCC1C2C(=O)C[C@]2(C)C1CC[C@]2(O)C(=O)CO (stereo partly drawn) | / | -19% | / | / | 3% | 1%
O=C(NNS(=O)(=O)c1ccccc1)c1cnn(-c2ccccc2)c1-n1cccc1 | 6% | 12µM* | -6% | 0 | 3% | 8.2µM*
COc1cccc(NC(=O)CN(C)C(=O)CNC(=O)c2ccc(Oc3ccccc3)cc2)c1 | 1% | ? | -24% | -96* | -6% | ?
CCCc1cc(CN2CCOCC2)c(O)c(CN2CCOCC2)c1O | ? | 18µM* | -42% | ? | / | 15µM*
O=C(Cn1cnc2onc(-c3ccc(F)cc3)c2c1=O)Nc1ccc(F)c(Cl)c1 | 0% | ? | -26% | / | -7% | 9.2µM*
Cc1ccccc1P(=O)(c1ccccc1)c1ccccc1C | 13% | 18µM* | -18% | 4 | / | ?
CCCNC(=O)C1(C)CCN(Cc2ccc(OCc3ccccc3)cc2)C1 (stereo not drawn) | 14% | 18µM* | -40% | -21 | / | 23µM*
COc1cccc(C(Nc2ccccc2)c2ccc3ccc(C)nc3c2O)c1 (stereo not drawn) | / | 5.2µM* | / | 55 | / | 5.8µM*
Cc1c(N=Nc2c(-c3ccc([N+](=O)[O-])cc3)[nH]n(C(N)=S)c2=O)cccc1[N+](=O)[O-] | 8.9µM* | 2.9µM* | -23% | ? | 3% | 2.9µM*
CCOC(=O)[C@]1(C(NC(=O)OC)c2ccccc2)CCCC1=O (stereo partly drawn) | / | / | / | / | -2%[21 µM] | /
Cc1cccc(NC(=O)c2cn(-c3ccccc3)nc2-c2ccccc2)c1 | ? | 16µM* | 0% | -1 | 1% | ?
O=C1[C@@H]2[C@H]3[C@H](O)[C@H](O)C/C(=N/OCc4ccccc4)[C@@H]3CC[C@H]2C(=O)N1c1ccc(F)cc1F | / | / | / | / | 6%[21 µM] | /
O=C(COC(=O)c1cc(-c2ccccc2)nc2ccccc12)c1ccc(Br)cc1 | -9% | ? | -4% | / | 3% | ?
COC(=O)c1ccc(/C=N\NC(=O)c2c(C)nc3ccc(Cl)cn23)cc1 | -4% | 10µM* | 5% | -4 | / | ?
COc1ccc(OC)c(NC(=O)c2sc3ncnc(N4CCN(c5ccccn5)CC4)c3c2C)c1 | -1% | 21µM* | 0% | 14 | 4% | ?
CN(C(=O)c1ccoc1)c1ccccc1I | 3% | / | 2% | / | 3% | /
Cc1cc2c(cc1S(=O)(=O)N1CCc3ccccc31)NC(=O)CO2 | 29% | ? | -1% | -79* | 0% | -17%
CCCC(=O)N1CCCC1(C)C(=O)N(C)Cc1cccc2ccccc12 (stereo not drawn) | 17% | ? | -2% | 0 | / | ?
SMILES | TGFb SMAD3 inh | DT40 TDP1 no CPT | HepG2 tox | IL1B secr inh | TDP1 block | DT40 TDP1 CPT
Cc1csc(NC(=O)c2ccc3c(=O)n4c(nc3c2)CCCCC4)n1 | -22% | ? | -21% | 3 | 3% | -22%
C[C@H](NCCc1ccc(O)cc1)[C@@H](O)c1ccc(O)cc1 | / | / | / | / | 11%[21 µM] | /
CCN1CCN(CCNC(=O)c2ccc(/C=C3\Sc4ccccc4N(Cc4ccccc4F)C3=O)cc2)CC1 | ? | ? | 14µM* | 30 | 6% | ?
CCN(Cc1ccccc1)C(=O)Cn1c(=O)n(Cc2ccccc2)c(=O)c2c1c1cc(OC)ccc1n2C | 1% | ? | -10% | / | 0% | 2%
O=C(C1CCCN(S(=O)(=O)c2ccc(Br)s2)C1)N1CCN(c2ccccc2F)CC1 (stereo not drawn) | -3% | 23µM* | 5% | / | 2% | ?
COc1ccc(/C=C2\SC(=S)N(CCCC(=O)N3CCN(C)CC3)C2=O)cc1OC | 0% | -10% | -16% | 15 | / | -25%
CCCCN1C(=S)NC[C@@H]1c1ccccc1 | ? | -19% | -26% | 10 | 8% | -14%
CC(NC(=O)CN1CCN(c2cccc(Cl)c2)CC1)c1ccccc1 (stereo not drawn) | ? | -26% | -48% | 0 | / | ?
Fc1ccccc1-c1nc(NC2CCCC2)c2ccccc2n1 | ? | -24% | -10% | -53* | / | -21%
N#C/C(=C\c1cccc([N+](=O)[O-])c1)C(=O)Nc1cccnc1 | -2% | -12% | -1% | 38 | 5% | -2%
O=[N+]([O-])c1cc(CS(=O)(=O)Oc2ccc(Cl)cc2)c(O)c([N+](=O)[O-])c1 | 0% | -20% | 2% | 13 | / | 2%
CC1Cc2ccccc2N1Cc1cc(=O)c(OCC(=O)NCCc2ccccc2)co1 (stereo not drawn) | -2% | ? | 1% | -7 | 0% | ?
O=C(NCc1cccc(Cl)c1)NCc1noc2ccccc12 | -10% | 16µM* | -16% | / | 0% | ?
COc1ccc(-c2cc(=O)oc3c(C)c(O)ccc23)cc1 | 1% | 3.3µM* | 2% | 24 | / | 7.3µM*
CCOc1ccc(-c2cc(NC(=O)Nc3cccc(C(C)=O)c3)c(C(=O)OC)s2)cc1 | -4% | -10% | 5% | / | -3% | 23µM*
CCOc1ccc(N2C(=O)CC(Sc3nccc(C)n3)C2=O)cc1 (stereo not drawn) | 0% | ? | -9% | 25 | 6% | ?
CCOc1ccccc1NC(=O)C1=C(C)Nc2ncnn2C1c1cccs1 (stereo not drawn) | 10% | ? | -5% | / | -1% | -3%
CCN(CC)c1nc(-c2ccccc2)nc2ccccc12 | -10% | ? | 7% | ? | 3% | 15µM*
